Experiment [1] concerns the target Glucagon-like peptide 1 receptor (Homo sapiens) (UniProt P43220). The experiment in a line: qHTS of GLP-1 Receptor Agonists: LOPAC Validation (AID 624148).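 Note: 0% is about no effect; higher luminescence signal means agonism.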 The procedure, abridged: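 HEK293 cells stably co-expressing a cAMP-responsive luciferase reporter and a hypersensitive GLP-1R were plated 12 h at 37 °C and exposed to compounds for 4-6 hr at 37 °C, 5% CO2. Luminescence was read 12 min after adding detection reagent.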
On the technique in general: qHTS replaces the single test concentration by a dilution series.

Experiment [2] in a line: qHTS of Nrf2 Activators: LOPAC Validation (AID 624149). Note: 0% is about no effect. The procedure, abridged:
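AREc32_Fluc cells, 1000/well, OPTI-MEM + 5% FBS, o/n 37 deg C 5% CO2; compound pin-transfer, 24 hr 37 deg C; Steady-Glo 30 min RT, luminescence read.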

A short description of experiment [3]: HTS Assay for Allosteric Antagonists of the Human D2 Dopamine Receptor: Hit Validation in HTRF (AID 624455). Note: % is set by controls: 0 for no effect and ±100 for the full control effect. In outline:
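HTRF read-out; cells stably expressing D1 receptor; hits scored for inhibition of D1-mediated response. Primary screen: calcium flux, force-coupled inducible Hek293 Trex D2 line, antagonism vs EC80 dopamine.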
(In general: Time-resolved FRET reads energy transfer from a long-lived donor to a nearby acceptor.)

Experiment [4] has as its target Arylsulfatase A (Homo sapiens) (UniProt P15289). Nature of the experiment: qHTS screen for enhancers of Arylsulfatase A (ASA1): LOPAC Validation Assay (AID 720538). Note: potency is the fitted concentration of half-maximal effect. The procedure, abridged:
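Enhancer assay in patient-derived MLD fibroblasts carrying ASA-I179S: 48 h compound exposure at 37 C, then 14 h room-temperature pNCS turnover (0.5 mM final) in lysis buffer. Read by fluorescence at 525/598 nm after NaOH stop.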

Experiment [5] is described as follows: qHTS for Activators of Parkin Expression: LOPAC Validation Assay (FLuc Reporter) (AID 720573;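 note: 0% = DMSO and 100% = positive control compounds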). In outline: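 FLuc signal from Parkin-promoter coincidence reporter neuronal cells, normalized to DMSO and positive control (100%). Cells (1,500/well) pre-incubated 24 h, then exposed to LOPAC compounds in 7-point dose response for 24 h at 37 C, 5% CO2.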
The target of experiment [6] is T1, Hexokinase-4 (Homo sapiens) + Glucokinase regulatory protein (Homo sapiens) (UniProt P35557+Q14397). The experiment in a line: qHTS assay for inhibitors of recombinant human GCK-GKRP interaction: Diaphorase-coupled assay (AID 743205). The procedure, abridged:
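A kinetic fluorescence read (Ex 525/Em 590 nm, every minute for 30 minutes) tracked resorufin from a G6PDH-diaphorase coupled GCK reaction. It contained 10 nM GST-GCK, 10 nM FLAG-GKRP, 5 mM glucose, 0.4 mM ATP in Hepes pH 7.6. Normalized to with/without-enzyme DMSO controls.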

In experiment [7] the target is T1, Hexokinase-4 (Homo sapiens) + Glucokinase regulatory protein (Homo sapiens). The experiment in a line: qHTS assay for inhibitors of recombinant human GCK-GKRP interaction: ADP-Glo assay (AID 743206).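 Note: plate controls were DMSO plus enzyme for no effect and no enzyme for full effect.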 In outline:
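Pin-transferred compounds meet a 15 nM GST-GCK/15 nM FLAG-GKRP/2 uM S6P mix (dispense concentrations). ATP is then added to 0.4 mM final with 5 mM glucose, and the reaction runs 60 min at room temperature. ADP is quantified luminescently.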

Experiment [8] has the same target. Nature of the experiment: qHTS assay for inhibitors of recombinant human GCK-GKRP interaction: HTRF assay (AID 743207).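 Note: 0% = DMSO with GCK present and -100% = DMSO wells lacking GCK.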 The procedure, abridged:
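After 60 min equilibration at room temperature with anti-FLAG XL665 and anti-GST antibodies, FRET ratio (665/615 nm, excitation 320 nm) was read. Proteins: GST-GCK and FLAG-GKRP, each 5 nM, plus 2 uM S6P, pH 7.1 buffer; GCK-free wells define minimum signal.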

Experiment [9] in a line: Natriuretic polypeptide receptor (hNpr1) antagonism - Pilot counterscreen GloSensor control cell line (AID 1347045; calls by dose curve; note: potency is the fitted concentration of half-maximal effect). In outline:
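HEK293 cGMP-sensor cells; 2% GloSensor reagent 2 h RT; LOPAC compounds in 1:5 titrations 30-50 min; 50 uM SNP 20 min; luminescence pre-read and post-read.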
Background: The purpose of a counterscreen is to sort out artefacts and off-target activity.

Experiment [10] concerns the target Atrial natriuretic peptide receptor 1 (Homo sapiens) (UniProt P16066). The experiment in a line: Natriuretic polypeptide receptor (hNpr1) antagonism - Pilot screen (AID 1347049; calls by dose curve;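 note: HEK293 cells with hNpr1 and GloSensor cGMP luciferase stimulated by 0.1 nM hNppA; agonist-evoked cGMP luminescence read 20 min after hNppA addition; potency is the fitted concentration of half-maximal effect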). In outline: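 Cells expressing receptor plus cGMP biosensor are seeded and incubated overnight at 37C, then loaded with GloSensor reagent (2% final) at room temperature for 2 h. Library compounds go on for 30 min. A pre-read precedes agonist (hNppA, 0.1 nM final) and a 20-min readout.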

For experiment [11], the target named is Atrial natriuretic peptide receptor 2 (Homo sapiens) (UniProt P20594). The experiment in a line: Natriuretic polypeptide receptor (hNpr2) antagonism - Pilot subtype selectivity assay (AID 1347050; calls by dose curve; note: potency is the fitted concentration of half-maximal effect). The procedure, abridged: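 Read-out: GloSensor luminescence (CCD imager), baseline vs post-stimulation. HEK293 cells expressing hNpr2; compounds pre-incubated 30-50 min at ambient temperature; hNppC 1 nM final, 20 min.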

Experiment [12] has as its target T2, Tyrosine-protein phosphatase non-receptor type substrate 1 (Homo sapiens) + Leukocyte surface antigen CD47 (Homo sapiens) (UniProt P78324+Q08722). Nature of the experiment: CD47-SIRPalpha protein protein interaction - LANCE assay qHTS validation (AID 1347057; active = well fitted curve in the direction sought with a large enough effect in the signal ratio, with a control signal flat, not every such curve was filed as active; the % refers to the signal ratio; note: series mostly up to about 38 µM; 0% is about no effect). The procedure, abridged:
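Inhibition of soluble CD47/SIRPalpha ectodomain association by titrated compounds, measured as 665/615 nm time-resolved FRET ratio after sequential 30 min room-temperature incubations.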

Experiment [13] concerns the target T2, Tyrosine-protein phosphatase non-receptor type substrate 1 (Homo sapiens) + Leukocyte surface antigen CD47 (Homo sapiens). The experiment in a line: CD47-SIRPalpha protein protein interaction - HTRF assay qHTS validation (AID 1347058; active = well fitted curve in the direction sought with a large enough effect in the signal ratio, not every such curve was filed as active; the % refers to the signal ratio; note: series mostly up to about 38 µM; 0% is about no effect). In outline:
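Soluble extracellular domains (6His-CD47, Avi-tag-biotinylated SIRPalpha) in PBS pH 7.4 with 0.05% IGEPAL CA-630. Compounds were preincubated 30 min at RT with CD47 and anti-His-Eu, then SIRPalpha and SAV-XL665 were added. TR-FRET 665/615 ratio.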

For experiment [14] the target is unchanged. The experiment in a line: CD47-SIRPalpha protein protein interaction - Alpha assay qHTS validation (AID 1347059).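 Note: bead proximity luminescence from CD47 binding SIRPalpha after compound preincubation with SIRPalpha; potency is the fitted concentration of half-maximal effect.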 The procedure, abridged: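 In PBS (pH 7.4) with 0.05% IGEPAL CA-630, compound is preincubated with biotin-Avi-SIRPalpha ectodomain before His-CD47 ectodomain and affinity beads are added. Light-protected room-temperature incubations; AlphaScreen readout.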

Experiment [15] addresses Parathyroid hormone/parathyroid hormone-related peptide receptor (Homo sapiens) (UniProt Q03431). Nature of the experiment: qHTS for PTHR1 Agonists: Optimization Screen against the NCGC LOPAC library (AID 1347079).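 Note: GloSensor cAMP luminescence in HEK-293 GP2 cells expressing human PTHR1 with IBMX; 0% is about no effect.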 The procedure, abridged:
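Signal increase flags agonism. GP2 cells, derived from HEK-293, express human PTHR1 and a GloSensor cAMP construct.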

Experiment [16] concerns the target Lysine-specific demethylase 5B (Homo sapiens) (UniProt Q9UGL1). The experiment in a line: Optimization screen for KDM5B Histone Demethylases FDH coupled qHTS against the LOPAC library (AID 1347166). Note: 0% is about no effect. The procedure, abridged:
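KDM5BDeltaAP (200nM final) in 50mM HEPES pH 7.5, 0.01% Tween-20 was preincubated with compound for 10 min at room temperature. A substrate mix of 12.5uM H3K4Me3, 25uM a-ketoglutarate, ascorbate, Fe2+, NAD+ and formaldehyde dehydrogenase was then added. NADH fluorescence (340/450 nm) was read initially and after 30 min.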

Experiment [17] is described as follows: Validation qHTS assay for inhibitors of Activation Induced Cytidine Deaminase (AID): UDG Counterscreen signal (AID 1347427). Note: 0% is about no effect. In outline: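 Fluorescence at 560 nm excitation, 665 nm emission reports UDG signal after 250 mM NaOH (2x) addition and 30 min. Enzymes (AID 1 uM, UDG 2 U/mL, at 4/3x) preincubated 10 min with compound, then 4 h with 4x 250 nM DJC20/DJC23 substrate at room temperature.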

Experiment [18] has as its target Single-stranded DNA cytosine deaminase (Homo sapiens) (UniProt Q9GZX7). The experiment in a line: Validation qHTS assay for inhibitors of Activation Induced Cytidine Deaminase (AID): AID signal (AID 1347429). Note: % is set by controls: 0 for no effect and ±100 for the full control effect. The procedure, abridged: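 AID+UDG coupled FRET deamination; cpds up to 114 uM final; DJC20/DJC23 substrate, 4 hr RT; NaOH stop, 30 min RT; read Ex 540/Em 590.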

Experiment [19] can be described thus: Primary qHTS for inhibitors of La Crosse Virus (LACV) - induced cell death in SH-SY5Y cells (AID 1508616).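 Note: top concentration of the series differs between compounds; 0% = infected DMSO wells and 100% = uninfected DMSO wells; higher means more rescue of cells from virus-induced death.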 In outline: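 Cytopathicity rescue screen: compounds pinned onto SH-SY5Y cells, which are then infected with LACV (MOI 0.01) and held 6 days at 37C. Percent activity is scaled between infected DMSO control and uninfected DMSO control.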
Experiment [20] in a line: Cell Viability qHTS for small molecule stabilizers of the endoplasmic reticulum resident proteome (AID 1508629).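 Note: human SH-SY5Y neuroblastoma cells carrying the GLuc-SERCaMP reporter; compound exposure about 46 h in total before the viability read; % is set by controls: 0 for no effect and ±100 for the full control effect.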 Conditions: cell viability counter-screen, 100 nM thapsigargin for final 4 h.
The next experiment has as its target Papain (Carica papaya) (UniProt P00784). The experiment in a line: Primary qHTS assay for inhibitors of the protease papain (AID 1645873).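 Note: papain turnover of Z-FR-AMC read as the AMC fluorescence gain over 10 min; series mostly up to about 50 µM; % is set by controls: 0 for no effect and ±100 for the full control effect.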
In experiment [21] the target is Metallo-beta-lactamase type 2 (Klebsiella pneumoniae) (UniProt C7C422). The experiment in a line: qHTS to identify inhibitors of the New Delhi Metallo-beta-lactamase (NDM): assay validation screen against the NCATS LOPAC Collection (AID 1794843). The procedure, abridged: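 Nitrocefin hydrolysis (50 uM substrate stock) by NDM-1, 2 nM final, was followed by 485 nm absorbance after compound preincubation; buffer was 50 mM HEPES pH 7.0, 1 uM ZnSO4, 0.01% Tween20.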

Experiment [22] concerns the target Glutathione peroxidase 1 (Homo sapiens) (UniProt P07203). Nature of the experiment: Primary qHTS Assay for Inhibitors of Recombinant Selenoprotein Glutathione Peroxidase 1 (GPX1) (AID 1845191). Note: nearly all actives have a fitted effect of over 65% in size. The procedure, abridged: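 GPX1 10 nM, GR 100 nM, GSH 1 mM, NADPH 0.5 mM, CHP 0.5 mM (final). 30-min cpd preincubation, RT. Ex340/Em450 read t=0, t=15 min.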

The structures appear in SMILES notation. Values without a mark were called inactive. Records with an inconclusive call do not appear. Calls of active or inactive are those of the source. Unless noted, calls come from the whole dose curve; as a rule, active = well fitted curve in the direction sought with a large enough effect; inconclusive = small, poorly fitted or top-dose-only effect, or another doubt; inactive = no such curve, though single readings can be large; an effect the other way counts as inactive or inconclusive.

T1 sequence (P35557 whole entry, looked up): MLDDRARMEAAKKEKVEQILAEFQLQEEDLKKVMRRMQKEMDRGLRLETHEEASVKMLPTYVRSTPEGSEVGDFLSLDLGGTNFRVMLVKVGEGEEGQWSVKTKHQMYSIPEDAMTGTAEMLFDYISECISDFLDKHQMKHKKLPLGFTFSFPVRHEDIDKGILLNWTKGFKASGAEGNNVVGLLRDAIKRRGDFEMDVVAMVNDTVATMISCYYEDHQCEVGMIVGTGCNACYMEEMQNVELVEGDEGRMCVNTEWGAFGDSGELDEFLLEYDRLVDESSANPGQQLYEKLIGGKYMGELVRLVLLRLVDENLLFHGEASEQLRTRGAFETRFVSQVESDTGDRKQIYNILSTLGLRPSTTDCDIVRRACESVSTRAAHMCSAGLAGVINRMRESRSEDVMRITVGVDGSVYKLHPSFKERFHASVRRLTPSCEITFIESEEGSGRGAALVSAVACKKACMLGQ
T1 sequence (Q14397 whole entry, looked up): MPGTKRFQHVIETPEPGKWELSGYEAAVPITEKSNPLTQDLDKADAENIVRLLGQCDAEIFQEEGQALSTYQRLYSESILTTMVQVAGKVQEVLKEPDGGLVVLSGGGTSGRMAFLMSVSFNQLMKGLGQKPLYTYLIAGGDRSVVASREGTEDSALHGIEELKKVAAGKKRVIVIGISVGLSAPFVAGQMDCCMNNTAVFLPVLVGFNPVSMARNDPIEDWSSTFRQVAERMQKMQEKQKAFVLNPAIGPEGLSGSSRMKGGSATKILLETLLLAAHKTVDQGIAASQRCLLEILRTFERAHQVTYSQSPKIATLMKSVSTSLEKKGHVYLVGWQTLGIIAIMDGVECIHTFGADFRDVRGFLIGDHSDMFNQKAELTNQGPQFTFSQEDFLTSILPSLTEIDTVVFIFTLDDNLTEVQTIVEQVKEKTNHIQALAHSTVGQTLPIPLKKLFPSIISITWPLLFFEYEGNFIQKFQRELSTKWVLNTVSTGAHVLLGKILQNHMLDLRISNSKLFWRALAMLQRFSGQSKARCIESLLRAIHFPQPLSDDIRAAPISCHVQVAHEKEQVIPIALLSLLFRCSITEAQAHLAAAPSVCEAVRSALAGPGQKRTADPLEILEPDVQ
T2 sequence (P78324 whole entry, looked up, the tested form may be a part): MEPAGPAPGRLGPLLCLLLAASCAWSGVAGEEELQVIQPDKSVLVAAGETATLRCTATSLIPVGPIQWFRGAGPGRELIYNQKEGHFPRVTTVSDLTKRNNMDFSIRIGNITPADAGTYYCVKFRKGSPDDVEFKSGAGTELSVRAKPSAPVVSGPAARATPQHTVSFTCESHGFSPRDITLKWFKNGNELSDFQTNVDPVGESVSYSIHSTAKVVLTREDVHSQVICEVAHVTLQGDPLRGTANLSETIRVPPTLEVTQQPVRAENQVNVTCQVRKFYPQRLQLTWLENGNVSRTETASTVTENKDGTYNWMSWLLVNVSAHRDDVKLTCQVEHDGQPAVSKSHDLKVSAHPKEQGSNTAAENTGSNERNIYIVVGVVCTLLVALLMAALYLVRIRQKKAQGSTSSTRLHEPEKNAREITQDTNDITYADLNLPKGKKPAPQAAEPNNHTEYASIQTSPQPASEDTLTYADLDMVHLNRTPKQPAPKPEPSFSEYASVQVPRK
T2 sequence (Q08722 whole entry, looked up, the tested form may be a part): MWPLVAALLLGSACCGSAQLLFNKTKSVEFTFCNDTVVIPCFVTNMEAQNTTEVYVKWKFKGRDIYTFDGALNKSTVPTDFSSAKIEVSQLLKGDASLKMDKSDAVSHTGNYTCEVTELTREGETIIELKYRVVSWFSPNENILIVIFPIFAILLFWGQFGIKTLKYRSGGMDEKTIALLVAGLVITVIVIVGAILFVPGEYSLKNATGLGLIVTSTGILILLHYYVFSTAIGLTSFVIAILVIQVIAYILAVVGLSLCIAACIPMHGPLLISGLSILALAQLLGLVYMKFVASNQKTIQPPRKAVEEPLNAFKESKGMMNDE
Arylsulfatase A (Homo sapiens), sequence (P15289 whole entry, looked up): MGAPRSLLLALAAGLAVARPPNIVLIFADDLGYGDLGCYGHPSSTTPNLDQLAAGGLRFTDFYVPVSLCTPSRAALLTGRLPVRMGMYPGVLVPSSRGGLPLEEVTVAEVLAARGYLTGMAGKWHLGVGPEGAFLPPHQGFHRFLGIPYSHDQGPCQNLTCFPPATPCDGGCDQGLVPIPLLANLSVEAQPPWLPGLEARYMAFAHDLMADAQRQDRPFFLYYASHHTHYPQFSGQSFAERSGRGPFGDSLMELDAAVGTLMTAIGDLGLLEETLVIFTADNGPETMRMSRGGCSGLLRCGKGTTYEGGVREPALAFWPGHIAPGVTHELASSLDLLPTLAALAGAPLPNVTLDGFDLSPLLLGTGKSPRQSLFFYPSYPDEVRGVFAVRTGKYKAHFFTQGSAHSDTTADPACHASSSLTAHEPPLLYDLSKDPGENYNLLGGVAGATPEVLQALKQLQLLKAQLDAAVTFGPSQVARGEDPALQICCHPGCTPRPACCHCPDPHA
Papain (Carica papaya), sequence (P00784 whole entry, looked up): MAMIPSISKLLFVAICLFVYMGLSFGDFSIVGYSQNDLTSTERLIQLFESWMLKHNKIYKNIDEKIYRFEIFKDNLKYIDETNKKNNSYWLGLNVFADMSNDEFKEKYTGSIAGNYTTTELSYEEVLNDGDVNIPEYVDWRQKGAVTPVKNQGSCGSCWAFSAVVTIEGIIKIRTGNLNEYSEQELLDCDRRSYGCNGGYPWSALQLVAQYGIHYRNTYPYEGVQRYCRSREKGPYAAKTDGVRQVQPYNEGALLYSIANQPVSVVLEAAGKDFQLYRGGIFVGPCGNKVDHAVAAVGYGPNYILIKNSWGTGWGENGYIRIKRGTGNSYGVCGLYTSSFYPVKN
Metallo-beta-lactamase type 2 (Klebsiella pneumoniae), sequence (C7C422 whole entry, looked up): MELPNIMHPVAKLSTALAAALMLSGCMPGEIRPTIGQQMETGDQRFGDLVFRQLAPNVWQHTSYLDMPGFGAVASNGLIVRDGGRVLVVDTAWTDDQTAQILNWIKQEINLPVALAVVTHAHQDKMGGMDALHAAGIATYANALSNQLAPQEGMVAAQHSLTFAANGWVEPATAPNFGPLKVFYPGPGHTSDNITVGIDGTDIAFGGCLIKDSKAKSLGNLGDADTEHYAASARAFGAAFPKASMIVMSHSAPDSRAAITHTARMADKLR
Parathyroid hormone/parathyroid hormone-related peptide receptor (Homo sapiens), sequence (Q03431 whole entry, looked up): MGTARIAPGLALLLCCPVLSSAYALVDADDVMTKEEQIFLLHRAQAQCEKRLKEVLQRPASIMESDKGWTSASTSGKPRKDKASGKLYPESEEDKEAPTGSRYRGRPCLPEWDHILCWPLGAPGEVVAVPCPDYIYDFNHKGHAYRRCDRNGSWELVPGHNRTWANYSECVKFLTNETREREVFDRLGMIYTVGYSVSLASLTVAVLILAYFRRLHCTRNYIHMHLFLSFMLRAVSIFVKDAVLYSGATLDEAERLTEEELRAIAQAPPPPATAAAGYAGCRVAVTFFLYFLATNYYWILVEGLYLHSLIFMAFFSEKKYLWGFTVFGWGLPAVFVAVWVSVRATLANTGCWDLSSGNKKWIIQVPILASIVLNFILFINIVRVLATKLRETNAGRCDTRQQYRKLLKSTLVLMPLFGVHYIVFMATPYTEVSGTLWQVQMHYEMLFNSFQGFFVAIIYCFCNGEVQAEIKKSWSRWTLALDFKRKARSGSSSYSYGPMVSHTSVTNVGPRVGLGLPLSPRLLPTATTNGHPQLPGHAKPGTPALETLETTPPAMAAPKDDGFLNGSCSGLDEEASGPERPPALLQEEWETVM
Glutathione peroxidase 1 (Homo sapiens), sequence (P07203 whole entry, looked up): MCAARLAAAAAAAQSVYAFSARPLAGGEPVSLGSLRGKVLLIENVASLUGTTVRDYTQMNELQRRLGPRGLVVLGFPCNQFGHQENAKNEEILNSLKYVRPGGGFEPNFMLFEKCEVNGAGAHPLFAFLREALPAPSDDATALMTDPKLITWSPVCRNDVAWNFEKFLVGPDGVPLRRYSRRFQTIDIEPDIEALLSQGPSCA
Atrial natriuretic peptide receptor 1 (Homo sapiens), sequence (P16066 whole entry, looked up): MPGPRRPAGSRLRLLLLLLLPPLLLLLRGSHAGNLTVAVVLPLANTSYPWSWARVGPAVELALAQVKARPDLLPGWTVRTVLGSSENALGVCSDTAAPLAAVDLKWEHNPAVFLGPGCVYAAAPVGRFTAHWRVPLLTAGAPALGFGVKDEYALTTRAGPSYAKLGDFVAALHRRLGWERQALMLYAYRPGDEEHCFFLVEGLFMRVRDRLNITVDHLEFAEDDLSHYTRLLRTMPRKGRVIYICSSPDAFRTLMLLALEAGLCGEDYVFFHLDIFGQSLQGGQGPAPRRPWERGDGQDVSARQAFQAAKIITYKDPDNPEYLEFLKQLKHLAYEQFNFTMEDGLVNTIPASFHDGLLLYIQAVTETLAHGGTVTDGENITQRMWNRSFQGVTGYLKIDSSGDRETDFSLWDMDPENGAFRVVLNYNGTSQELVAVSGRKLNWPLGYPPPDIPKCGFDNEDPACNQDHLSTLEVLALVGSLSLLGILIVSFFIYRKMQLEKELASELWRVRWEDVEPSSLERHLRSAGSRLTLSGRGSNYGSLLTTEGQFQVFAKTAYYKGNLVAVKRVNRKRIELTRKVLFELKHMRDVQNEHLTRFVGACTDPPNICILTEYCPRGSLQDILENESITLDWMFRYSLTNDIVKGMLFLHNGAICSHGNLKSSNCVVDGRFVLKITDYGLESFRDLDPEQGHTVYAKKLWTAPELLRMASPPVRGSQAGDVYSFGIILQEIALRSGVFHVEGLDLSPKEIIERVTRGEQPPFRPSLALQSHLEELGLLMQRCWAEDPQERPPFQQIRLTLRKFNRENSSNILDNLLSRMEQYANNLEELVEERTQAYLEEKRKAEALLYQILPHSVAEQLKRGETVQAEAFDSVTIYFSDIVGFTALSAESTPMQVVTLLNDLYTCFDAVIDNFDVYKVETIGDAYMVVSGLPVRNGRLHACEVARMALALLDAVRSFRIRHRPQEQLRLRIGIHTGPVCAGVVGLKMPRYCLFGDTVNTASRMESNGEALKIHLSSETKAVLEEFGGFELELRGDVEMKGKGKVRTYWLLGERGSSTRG

Regarding `O=C1c2ccccc2C(=O)c2c(NCCc3ccc(O)cc3)ccc(NCCc3ccc(O)cc3)c21`, the molecule was classed as inactive in [1], in [2], in experiment [3], in [6], in [7] and in experiment [8]. Also, the result in experiment [12], in [13], in experiment [15], in [16], in [17] and in [19] was inactive. The Potency was 9.53 µM (active) in experiment [4]; 11.7 µM (active) in experiment [9]; 12 µM (active) in experiment [10]; 13.1 µM (active) in [11]; 1.85 µM (active) in [14]. In addition, the Potency entry (in experiment [5]; in experiment [18]; in the experiment with Papain (Carica papaya); in [21]; in experiment [22]) was “inactive” in each case. Also, the max response in experiment [20] is -20.2%.

The record behind these values is PubChem BioAssay (NCATS).
